Results on 40 compounds are retold here after PubChem BioAssay (NCI).

The panel holds about 83,000 compounds, 20% with a hit somewhere; the sample as a whole holds those more often.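 Cell lines were cultured in 96-well plates, exposed to a single compound concentration, and assessed for percent growth 48 hours later.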 A number with no mark means an inactive call. The source made the active and inactive calls.

The subject of this assay is HOP-92 NSCLC. The experiment in a line: NCI-60 one-dose screen, 48 h (100 = growth as untreated, 0 = no growth, -100 = all killed). Conditions: 10 µM unless noted. The procedure:
Growth inhibition of the HOP-92 human Non-Small Cell Lung tumor cell line is measured as a screen for anti-cancer activity. Cells are grown in 96 well plates and exposed to the test compound for 48 hours. Compounds are tested at a single concentration, which is 10^-5 M for most compounds. The reported endpoint is percent growth (GI% or GIPRCNT), where numbers from 0 - 100% represent growth inhibition, and numbers from -100% - 0 represent cell death. For example, a value of 40 represents 60% growth inhibition. A value of 0 means no net growth occurred over the course of the experiment. A value of -40 indicates 40% of cells at the beginning of the experiment died by the end of the experiment. A value of -100 means all cells are dead at the end of the experiment.
NCI-60 Human Tumor Cell Lines Screen was performed using the standard one-dose NCI protocol, which is described in more detail at https://dtp.cancer.gov/discovery_development/nci-60/default.htm.
Compounds with GIPRCNT values below 10 were considered active. Activity score was based on GIPRCNT using the following formula: […]
Score is 0 for GIPRCNT values of 100 or above, 50 for GIPRCNT values of 0, and 100 for GIPRCNT values of -100.
Regarding `COc1cccc(-c2nc3sccn3c2-c2ccnc(NCCNS(=O)(=O)c3c(Cl)cccc3Cl)c2)c1`, the growth was 43%.

`COc1ccc(-n2sc(=O)n(Cc3ccc(COC(=O)C(C)c4ccc(CC(C)C)cc4)cc3)c2=O)cc1` (stereo not given): the growth was 19.2%.

As for `O=C1/C(=C/c2ccccc2[N+](=O)[O-])COc2ccc(O)c(O)c21`, the growth was -9.78% (active).

With `C=C(C)C1CCC(=C)C2CCC3(C)OC12/C=C(/COC(C)=O)CCC3O` (stereo not given), the growth is 60.6%.

On to `COc1ccc(/C=N/NC(=O)Cn2c(-c3ccc(S(C)(=O)=O)cc3)nc3cc(Cl)ccc32)cc1`, for which the growth was 49.3%.

In the case of `Cc1ccc(S(=O)(=O)Nc2sccc2-c2nc(-c3ccccc3)no2)cc1`, the growth was 88.8%.

In the case of `CN(C)c1ccc2cc(-c3ccccc3F)c(N)nc2c1`, the growth is 32.3%.

On to `CN1CCN(c2ccc3nc(/N=C/c4ccc5sc(-c6ccc([N+](=O)[O-])cc6)nc5c4)sc3c2)CC1`, for which the growth was 111%.

Turning to `CCOC(=O)C1C(=O)C=C(c2cnccn2)CC1c1ccc(OC)c(OC)c1` (stereo not given), the growth is 58.2%.

For `C=C1C(=O)O[C@H]2[C@H]1CC/C(COC(=O)/C=C\C(=O)NCc1ccc(Cn3c(=O)sn(CCCI)c3=O)cc1)=C\CC[C@@]1(C)O[C@@H]21`, the growth was -68.6% (active).

Take `NC(N)=N/N=C(/c1ccccc1)c1ccc(N)cc1`: the growth was 92.8%.

As for `O=C(Nc1ccc(N2CCCCC2)c(Cl)c1)c1ccc(Br)o1`, the growth is 105%.

Take `CCc1nc2ccccc2[nH]1`: the growth is 99.7%.

Consider `COc1ccc(/C(C)=C(\c2ccc(Cl)cc2)c2ccc(OCCN3CCCCC3)cc2)cc1F`, for which the growth is 59.6%.

As for `COc1cc2c(cc1OC)-c1ccc3cc4c(cc3c1N(CCCn1ccnc1)C2)OCO4`, the growth is 26.8%.

Regarding `CCCCCOC(=O)c1ccc(NC(=O)CNCC(C)C)cc1`, the growth is 53.8%.

Regarding `NC(N)=N/N=C/c1ccc(Br)cc1`, the growth was 49.3%.

For `COc1cc2c(c(OC)c1OC)C(=O)/C(=C/c1cc(C)c(O)c(C)c1)S2`, the growth is 54.6%.

In the case of `Clc1ccc(-c2nnc(-c3ccco3)o2)cc1`, the growth was 72.6%.

Consider `COc1ccc(/C=C2\COc3ccc(O)cc3C2=O)cc1OC`, for which the growth is 59.1%.

Consider `CS(=O)(=O)c1ccc(-c2[nH]c3ccc(F)cc3c2/C=N/O)cc1`, for which the growth was 87.6%.

Take `COc1ccc(-c2nc3ccccn3c2/C=C/C(=O)c2cc(OC)c(OC)c(OC)c2)cc1`: the growth was 22.7%.

Turning to `Cc1cc(Cl)nc(N(CCCNc2ccnc3cc(Cl)ccc23)Cc2ccccn2)n1`, the growth was 30.6%.

Turning to `O=C1CSC(c2ccccc2Cl)N1c1nnc(Cn2cnnc2)o1` (stereo not given), the growth is 43%.

`Cc1nc(C)c(-c2nn3c(-c4cccc(F)c4)nnc3s2)s1`: the growth is 86.2%.

Regarding `O=C(NC(=S)Nc1ccc(-c2nc3ccccc3[nH]2)cc1)c1ccc2ccccc2c1`, the growth was -1.16% (active).

For `C=C(CNCCc1ccc(O)cc1)[C@@H]1CC[C@]2(COC3CCCCO3)CC[C@]3(C)[C@H](CC[C@@H]4[C@@]5(C)CCC(NCCO)C(C)(C)[C@@H]5CC[C@]43C)[C@@H]12` (stereo not given in full), the growth was -80.8% (active).

Turning to `COc1ccc(-c2nnc(SCC(=O)NC3=NN=C(c4ccccc4)CS3)o2)cc1`, the growth is 98.5%.

Regarding `CCOC(=O)C(=CNc1ccccc1[N+](=O)[O-])C(=O)OCC`, the growth was 80.6%.

With `CCNCCNc1cc(-c2ccc(F)cc2)c(C#N)c2nc3ccccc3n12`, the growth was 52.1%.

`O=C(NCOC(O)C(Cl)(Cl)Cl)NCOC(O)C(Cl)(Cl)Cl` (stereo not given): the growth was 119%.

As for `Clc1ccc(/C=N\N=c2\scc(-c3ccc(Cl)cc3)n2/N=C/c2ccc(Cl)cc2)cc1`, the growth is 106%.

For `CCCCS(=O)(=O)Oc1ccc(-c2nc(C)c(C(=O)OCC)s2)cc1C=O`, the growth was 69.5%.

For the compound `COc1ccc(C2CC(c3cnccn3)=NN2)cc1OC` (stereo not given), the growth was 68.3%.

For `CC(C)(C)Nc1c(-c2c3ccccc3cc3ccccc23)nc2ccccn12`, the growth was 45%.

Turning to `NC(=S)N/N=C/C(=O)O`, the growth was 81.8%.

Consider `O=S(=O)(Cc1ccccc1)c1nc2ccccc2s1`, for which the growth is 33.7%.

Turning to `CCCc1nc2ccccn2c1Nc1ccc(C(=O)NO)cc1`, the growth was 103%.

Take `C[N+](C)(C)CCOC(OCC[N+](C)(C)C)(c1ccccc1)c1ccccc1`: the growth was 91%.

Turning to `CC(C)(O)c1cccc(F)c1`, the growth was 86.1%.
